A selection: hits, their analogues and other compounds. The true share with any hit is near 4%.
TRHR agonist-1: TRH receptor (human) agonism. TRHR cells, calcium flux fluo-8, FDSS agonist mode. actives 0.18% (n = 360,000). activation, % at 2 µM. P34981; in the data active = activation above about 30%
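Fluo-8-loaded TRHR cells; 10 s baseline, compound added, kinetic Ca2+ fluorescence read 1/s, agonist mode.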
D1 antagonist: antagonists of human D1 dopamine receptor; actives 3.2% (n = 360,000); activity change, negative = inhibition, % at 10 µM; HEK293 TREx D1 cells, calcium flux, dopamine EC80; hits give low values; AID 504652; in the data active = activity change below about -30%
Target sequence (P21728 whole entry, looked up): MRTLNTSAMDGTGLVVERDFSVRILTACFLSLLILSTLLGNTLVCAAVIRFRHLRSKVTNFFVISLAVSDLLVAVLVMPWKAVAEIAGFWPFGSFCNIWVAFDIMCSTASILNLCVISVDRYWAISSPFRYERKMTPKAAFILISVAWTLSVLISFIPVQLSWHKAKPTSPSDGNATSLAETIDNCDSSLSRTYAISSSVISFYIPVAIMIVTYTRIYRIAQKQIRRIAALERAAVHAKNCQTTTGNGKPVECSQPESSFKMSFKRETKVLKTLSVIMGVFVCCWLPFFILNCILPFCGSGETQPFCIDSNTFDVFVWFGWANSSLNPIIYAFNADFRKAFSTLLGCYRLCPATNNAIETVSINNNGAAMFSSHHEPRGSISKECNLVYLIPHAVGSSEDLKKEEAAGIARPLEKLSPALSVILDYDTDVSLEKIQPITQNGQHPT
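After overnight tetracycline induction at 30 C, force-coupled D1 HEK293 cells took up a no-wash calcium dye at room temperature. Compounds were added and monitored 180 s, and the response to EC80 dopamine was then recorded.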
TRHR enhancer-1: allosterically enhances the human TRH receptor | TRHR cells, fluo-8 calcium fluorescence, EC20 TRH enhancement | enhancement, % at 2 µM | actives 0.66% (n = 360,000); in the data active = enhancement above about 30%
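Enhancer read-out: after compound pinning and an initial kinetic agonist-mode read, an EC20 of TRH (10 nM final) was injected and fluo-8 calcium signal (Ex 480/Em 530) followed at 1 s/cycle for 100 cycles in TRHR-expressing cells.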
Glioma ERSR ind: induces the endoplasmic reticulum stress response in human glioma cells; U87-MG GRP78 promoter luciferase reporter, 16 h; Potency, µM, hits mostly activators; actives 0.02% (n = 420,000); also: series mostly up to about 76 µM; nearly all actives have a fitted effect of over 35% in size
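Stably transfected U87-MG glioma cells carrying a GRP78-based luciferase sensor; 16 h compound incubation. Luminescence end-point read 10 min after Bright-Glo addition at room temperature.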
D1 ag: activates the human D1 dopamine receptor; P21728; HEK293 T-REx D1 cells, calcium flux, agonist mode; activation, % at 2 µM; actives 1% (n = 360,000); AID 504660; in the data active = activation above about 30%
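Tetracycline-induced HEK293 TREx D1 cells, force-coupled to calcium signalling, were dye-loaded with a no-wash calcium kit. Compound was pin-added after a 10 s baseline. Fluorescence was read kinetically at 1 cycle/s for 180 s, with calcium rises flagged as agonism.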
D1 PAM: potentiators of human D1 dopamine receptor | P21728 | HEK293 TREx D1 cells, calcium flux, dopamine EC20 potentiation | potentiation, % at 10 µM | actives 0.036% (n = 360,000); in the data active = potentiation above about 30%
TRHR enhancer-2: confirmation of human TRH receptor allosteric enhancers; TRH receptor cell assay, enhancer confirmation qHTS; activity change, negative = inhibition, % at 46.1 µM; shares compounds with TRHR enhancer-1; 970 tested, under 10 active;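 also: compound effect scored on response to added TRH at EC20 of 10 nM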
TRHR agonist-2: confirmation of human TRH receptor agonists | Potency, µM (highest dose often 46.1 µM), usual class: activators | TRHR-expressing cells, agonist activation read-out | shares compounds with TRHR enhancer-1 | actives 8% (n = 970); also: nearly all actives have a fitted effect of over 75% in size
A number is an active result; 0 = inactive; ? = inconclusive; - = no result given. Unless noted, calls follow the shape of the dose curve; as a rule, active = well fitted curve in the direction sought with a large enough effect; inconclusive = small, poorly fitted or top-dose-only effect, or another doubt; inactive = no such curve, though single readings can be large; an effect the other way counts as inactive or inconclusive.

SMILES | TRHR agonist-1 | D1 antagonist | TRHR enhancer-1 | Glioma ERSR ind | D1 ag | D1 PAM | TRHR enhancer-2 | TRHR agonist-2
COc1cc(O)c(C(CC(=O)N2CCCC2)c2cc(OC)c(OC)c(OC)c2)c(OC)c1 (stereo not given) | 0 | 0 | 49 | 0 | 0 | 0 | 0 | 0
Cc1cccc(N2C(=O)CC(c3ccc(F)cc3)C3=C2COC3=O)c1 (stereo not given) | 0 | 0 | 0 | 0 | 0 | 0 | - | -
Cc1cc(C(=O)NCc2nnc3n2CCN(Cc2ccc(F)cc2F)CC3)c(C)o1 | - | - | - | 0 | - | - | - | -
Cc1[nH]c2ccccc2c1/C=N/Nc1nc(Nc2ccccc2)nc(N2CCOCC2)n1 | 0 | 0 | 55 | 0 | 0 | 0 | 0 | 0
COc1ccc(S(=O)(=O)N2CCCOC2CNC(=O)C(=O)NCCO)cc1 (stereo not given) | - | - | - | 0 | - | - | - | -
COc1ccc(C(=O)Nc2ccccc2C(=O)NC(C(=O)NCc2ccco2)C(C)C)cc1 (stereo not given) | 0 | 0 | 48 | 0 | 0 | 0 | 0 | 0
Nn1c(N2CCCCC2)nc2ccccc21 | 0 | 0 | 71 | 0 | 0 | 0 | 0 | 0
O=C(COC(=O)c1cccnc1Cl)Nc1cccc(S(=O)(=O)N2CCCCC2)c1 | 0 | 0 | 54 | 0 | 0 | 0 | 0 | 0
Cc1cc(C)c(NC(=S)N(CCc2ccncc2)C(C)C)c(C)c1 | 0 | 0 | 0 | 0 | 0 | 0 | - | -
CCNC(=O)c1cc(NC(=O)COC)cc2nc(-c3ccncc3)n(C)c12 | - | - | - | 0 | - | - | - | -
C=CCn1c(=O)n(C(=O)OCC)c2cc(Br)ccc21 | 0 | 0 | 66 | 0 | 0 | 0 | 0 | 0
CC(C)(O)C#Cc1ccc(CN2CCN(Cc3ccsc3)C(CCO)C2)s1 (stereo not given) | 0 | 0 | 0 | 0 | 0 | 0 | - | -
CCCC1CCC(C(=O)Nn2c(C)nc3ccccc3c2=O)CC1 (stereo not given) | 0 | 0 | 45 | 0 | 0 | 0 | 0 | 0
COc1ccc2[nH]cc(C(=O)CN3CC(C)CC(C)C3)c2c1 (stereo not given) | 0 | 0 | 0 | 0 | 0 | 0 | - | -
S=c1nc(-c2sccc2OCc2ccc(Cl)cc2Cl)[nH][nH]1 | 0 | 0 | 51 | 0 | 0 | 0 | ? | 0
CCc1cc(CN2CCOCC2)c(NC(=O)c2ccccc2)s1 | 0 | 0 | 64 | 0 | 0 | 0 | 0 | 0
CCOc1ccc(Nc2nc(N3CCOCC3)nc(N3CCOCC3)n2)cc1 | 0 | 0 | 50 | 0 | 0 | 0 | 0 | 0
CC(=O)N1CC(C)Oc2ccc(S(=O)(=O)NC(CC(=O)O)c3ccccc3)cc21 (stereo not given) | 0 | 0 | 44 | 0 | 0 | 0 | 0 | 0
Cc1cccc(NC(=O)C2CCN(S(=O)(=O)c3c(C)[nH]c(=O)[nH]c3=O)CC2)c1 | 0 | 0 | 0 | 0 | 0 | 0 | - | -
COCCCNc1ncnc2sc(C(=O)N3CCOCC3)c(C)c12 | - | - | - | 0 | - | - | - | -
Cn1ccc2c(OCC(=O)Nc3ccc(OC(F)(F)F)cc3)cccc2c1=O | 0 | - | 0 | 0 | 0 | 0 | - | -
C=C(C)c1cccc(C(C)(C)NC(=O)Nc2cc(C)ccn2)c1 | 0 | 0 | 46 | 0 | 0 | 0 | 0 | 0
COc1ccc(N/N=C(\C#N)C(N)=O)cc1 | 0 | 0 | 45 | 0 | 0 | 0 | 0 | 0
CCCc1cc(=O)oc2c(C)c(OCC(=O)NCCN3CCOCC3)ccc12 | 0 | 0 | 54 | 0 | 0 | 0 | 0 | 0
CN1c2cccc3cccc(c23)N(C)C1c1cccs1 | 0 | 0 | 0 | 0 | 0 | 0 | - | -
SMILES | TRHR agonist-1 | D1 antagonist | TRHR enhancer-1 | Glioma ERSR ind | D1 ag | D1 PAM | TRHR enhancer-2 | TRHR agonist-2
CC1CCN(Cc2c(C(=O)N/N=C/c3ccc(C(C)C)cc3)nnn2-c2nonc2N)CC1 | 0 | 0 | 52 | 0 | 0 | 0 | 0 | 0
O=C1CN(CCN2CC(=O)NC(=O)C2)CC(=O)N1 | - | - | - | 0 | - | - | - | -
CCCOc1ccc(CNC(=O)c2ccc3nc(N4CCOCC4)sc3c2)cc1 | 0 | 0 | 0 | 0 | 0 | 0 | - | -
CC(=O)NCCC1CCN(c2nc3nonc3nc2N(C)Cc2ccccc2)CC1 | 0 | 0 | 47 | 0 | 0 | 0 | 0 | 0
O=C(CSC(=S)N1CCCCC1)N1N=CCC1c1ccccc1 (stereo not given) | 0 | - | 53 | 0 | 0 | 0 | 0 | 0
O=C(O)c1cccc(-c2ccc(/C=c3/sc4nc5ccccc5n4c3=O)o2)c1 | 0 | 0 | 0 | 0 | 39 | 0 | 0 | ?
O=C(NCCOc1ccccc1)C1CCC(=O)N(C2CCCCCC2)C1 (stereo not given) | 0 | 0 | 58 | 0 | 0 | 0 | 0 | 0
Cc1cccc(Cn2cnc3c(cnn3C(C)(C)C)c2=O)c1F | - | - | - | 0 | - | - | - | -
CCCCN1CC[C@H]2C=CC[C@@H](C(=O)NC3CCCCC3)[C@H]2C1=O | - | - | - | 0 | - | - | - | -
NC(=O)NCCCC(NC(=O)c1ccc(C#CC2(O)CCCCC2)cc1)C(=O)O (stereo not given) | 0 | 0 | 43 | 0 | 0 | 0 | 0 | 0
CN1CCCc2cc(/C=C/c3ccnc4ccccc34)ccc21 | - | - | - | 0 | - | - | - | -
Cc1ccc(C(=O)NCCCNC(=O)c2ccccn2)cc1 | 0 | 0 | 0 | 0 | 0 | 0 | - | -
CCCCSc1nc2c(cnn2-c2ccc(Cl)cc2)c(=O)[nH]1 | 0 | 0 | 42 | 0 | 0 | 0 | 0 | 0
CCOC(=O)N1CCN(c2c(N3CCN(C(=O)OCC)CC3)c(=O)c2=O)CC1 | 0 | 0 | 0 | 0 | 0 | 0 | - | -
CCOC(=O)C1CCCN(c2nc3ccccc3nc2C(C#N)C(=O)OC(C)C)C1 (stereo not given) | 42 | 0 | 0 | 0 | 0 | 0 | 0 | ?
O=C(CSc1ccc(-c2cccnc2)nn1)N1CCCc2ccccc21 | 0 | 0 | 41 | - | 0 | 0 | 0 | 0
Cc1ccc(NC(=O)C2CC(=O)n3c(nc4ccccc43)N2)cc1Cl (stereo not given) | 0 | 0 | 45 | 0 | 0 | 0 | 0 | 0
COc1ccc(Nc2nc3ccccc3nc2NS(=O)(=O)c2cccs2)c(OC)c1 | 0 | 0 | 0 | 0 | 0 | 0 | - | -
Cc1ccc(C)c(NC(=O)CCCn2nc(C)c3sc4ccccc4c3c2=O)c1 | 0 | 0 | 0 | 0 | 0 | 0 | - | -
Cc1ccccc1NC(=O)CCc1c(C)nn(-c2ccc(N3CCOCC3)nn2)c1C | 0 | 0 | 0 | 0 | 0 | 0 | - | -
Cc1ccc(-n2c(=O)c3ccc(C(=O)NCc4ccco4)cc3n(CC(=O)Nc3ccccc3C(F)(F)F)c2=O)cc1 | 0 | 0 | 0 | 0 | 0 | 0 | - | -

Source: PubChem BioAssay
